LANA DNA inh = inhibitors of KSHV C-LANA binding to DNA, primary screen, biochemical, fluorescence polarization, FAM-LBS DNA, MBP-C-LANA, single point; inhibition, % at 9 µM; hit rate 0.078% among 340,000; AID 504423, 2011;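 active = highest replicate inhibition at or above 60% at 9 µM, even if other replicates fall short; inactive = all replicates below 60% inhibition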;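 note: 0% = neutral control wells and 100% = 4 µM acridine orange control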
cardiac RTF act = cardiac RTF calcium sensitivity activators, primary screen, biochemical, IANBD-TnC fluorescence, EC20 calcium | Troponin I, cardiac muscle (Homo sapiens) + Troponin T, cardiac muscle (Homo sapiens) + … | IANBD-labeled TnC RTF fluorescence at EC20 calcium; 0% EC20 calcium, 100% full calcium | activation, % at 7.2 µM | hit rate 0.24% among 340,000 | AID 493008, 2010;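 active = activation above the mean over all tested compounds plus 3 SD, cut at about 30% in these data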;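 note: rise in fluorescence read as greater calcium sensitivity of cardiac thin filaments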
Cardiac RTF inh = cardiac RTF calcium sensitivity inhibitors, primary screen, biochemical, IANBD-TnC fluorescence, EC70 calcium; hit rate 0.12% among 340,000; IANBD-labeled cardiac RTF, Ca2+ fluorescence; inhibition, % at 7.15 µM; AID 493244, 2011; Troponin I, cardiac muscle (Homo sapiens) + Troponin T, cardiac muscle (Homo sapiens) + …;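 active = inhibition above the mean inhibition of all tested compounds plus 3 SD, cut at about 17% in these data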;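 note: assay run at fixed EC70 calcium of 1.6 mM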
LANA-H2A inh = blockers of LANA interaction with H2A/H2B – biochemical, FP readout, HTS, primary screen | inhibition, % (no concentration beside the values) | hit rate 0.6% among 320,000 | Protein LANA1 (Human herpesvirus 8 type P (isolate GK18)), Q9QR71 | cell-free LANA-H2A/H2B peptide, fluorescence polarization; in the data active = inhibition mostly above about 10%, no sharp cut-off; inactive = mostly below about 6.7%
Keap1 Nrf2 FP = Keap1-Nrf2 protein-protein interaction inhibitors, primary screen, biochemical, fluorescence polarization, single point; AID 504523, 2011; inhibition, % at 9.4 µM; hit rate 0.15% among 340,000; Keap1 Kelch-Nrf2 peptide fluorescence polarization, 1536-well; Kelch-like ECH-associated protein 1 (Homo sapiens), Q14145; in the data active = inhibition above about 12%;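 note: human Keap1 Kelch domain with fluorescein labeled Nrf2 9mer peptide probe; 0% = neutral control wells and 100% = peptide positive control; higher means more block of Keap1 binding to Nrf2 peptide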
eLon inh = inhibitors of E. coli Lon protease, primary screen, biochemical, fluorescence polarization; purified E. coli Lon protease; inhibition, % at 7.94 µM; hit rate 0.42% among 360,000; in the data active = inhibition above about 13%, passing the limit was not always enough;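 note: 0% = enzyme with probe and DMSO and 100% = no enzyme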
Active calls of the source: *; i = inactive; . = not tested or not shown; + = active, no number; ! = repeats disagree. An excerpt weighted towards active compounds, which were near 1.3% of everything screened.

SMILES	LANA DNA inh	cardiac RTF act	Cardiac RTF inh	LANA-H2A inh	Keap1 Nrf2 FP	eLon inh
CC(=O)Nc1cc(C(=O)N2CCC3(CC2)OCCO3)ccc1Sc1ccc(F)cc1	0.6	0.8	5.9	28.8*	2.6	-5.8
COc1ccc(N2C(=O)NC(=O)/C(=C\c3cn(C)c4ccccc34)C2=O)cc1	35.2	523.3*	-474.9	5.9	3.7	-97.6
O=C1NC(=O)N(c2ccc3c(c2)OCO3)C(=O)/C1=C/c1ccc(N2CCCCC2)o1	-37.7	78.4*	-80.9	-36.6	-95.0	-297.4
CC(=O)Nc1cc(C(=O)N2CCC3(CC2)OCCO3)ccc1Sc1ccc(C)cc1	-0.3	-0.6	-6.7	-0.4	2.6	-2.3
O=C1NC(=S)N(c2ccccc2)C(=O)/C1=C/c1ccco1	87.7*	-5.7	-2.6	4.6	-0.1	-63.5
C=CCN1C(=O)/C(=C/c2ccc(N3CCOCC3)o2)C(=O)NC1=S	-25.8	66.5*	-35.3	-9.7	-53.2	-143.7
C[C@@H]1CN([C@H](C)CO)C(=O)CCCn2nncc2CO[C@H]1CN(C)C(=O)Oc1ccc2ccccc2c1	.	.	.	.	.	-10.3
CC(=O)c1ccc2c(c1)C1C(Cl)C(Sc3ccccc3[N+](=O)[O-])CC1C(C(=O)O)N2 (stereo not drawn)	8.3	-18.2	15.8	2.6	-5.2	22.5*
N#CC1C(C#N)C2CCC1C1C2N1c1ccccc1 (stereo not drawn)	-2.4	-0.6	-6.9	.	-8.4	-5.5
Cc1cc(Cl)ccc1OC(C)C(=O)O (stereo not drawn)	3.1	4.8	20.1*	2.3	1.5	-14.8
CN1Cc2c(c(C#N)c(N)n(C)c2=S)CC1(C)C	22.4	50.1*	-75.7	10.3	16.1*	39.7*
COC(=O)Cn1cc(/C=C2\C(=O)NC(=O)N(c3ccc(OC)cc3)C2=O)c2ccccc21	-1.7	5.7	-4.5	-1.1	-77.9	-18.1
CCN1C(=O)/C(=C/c2ccc(N(CC)CC)cc2OC)C(=O)NC1=S	-0.4	4.5	-7.8	1.3	-4.0	-39.8
COC(=O)C1=C(c2ccc(C(C)=O)cc2)C[C@@H]2CC[C@H]1N2C(=O)NCc1ccc(C(F)(F)F)cc1	0.2	0.9	-4.3	-2.0	1.0	-12.2
COC(=O)C1=C(c2ccccc2OCc2ccccc2)C[C@@H]2CC[C@H]1N2C(=O)NCCCOC(C)C	-1.4	13.8	-3.9	3.6	-2.4	2.2
Cc1cc(Cl)ccc1OCC(=O)O	-0.9	-2.9	13.1	-12.0	-5.3	-7.7
CCN1/C(=C\C=C\C2=[N+](CC)c3ccccc3C2(C)C)C(C)(C)c2ccccc21	-43.5	895.5*	i	-214.5	-372.2	+
CC(OC(=O)c1cn(C)c2ccccc12)C(=O)N(C)c1ccccc1 (stereo not drawn)	0.5	0.9	-4.2	.	1.6	-9.7
CCN(CC)c1ccc(/C=C2\C(=O)NC(=S)N(C)C2=O)o1	-5.4	53.4*	-77.8	-13.8	-19.4	i
Cc1cc(=O)oc2c(C)c(OCC(=O)N3CCN(Cc4ccccc4)CC3)ccc12	-0.5	-11.1	-13.1	1.6	2.8	-12.3
O=C1NC(=O)C(=Cc2ccc(N3CCOCC3)o2)C(=O)N1	-40.4	46.9*	-64.2	-45.6	-170.7	-342.3
CCOc1cccc(N2C(=O)/C(=C/c3ccco3)C(=O)NC2=S)c1	.	-7.7	-0.4	-2.6	0.1	-22.9
CN1C(=O)NC(=O)C2(CCCC2)C1=O	-2.8	-2.2	-3.9	.	-1.1	-0.8
COc1ccc(N2C(=O)/C(=C/c3ccc(N(C)C)o3)C(=O)NC2=S)cc1	-0.1	54.9*	-67.5	-20.6	-5.6	-339.0
CC(C)[C@H]1C(=O)N2CCC[C@H]2[C@]2(O)O[C@](NC(=O)[C@@H]3C=C4c5cccc6[nH]cc(c56)C[C@H]4N(C)C3)(C(C)C)C(=O)N12	28.1	26.8	-28.5	10.6*	15.1*	64.0*
SMILES	LANA DNA inh	cardiac RTF act	Cardiac RTF inh	LANA-H2A inh	Keap1 Nrf2 FP	eLon inh
C[C@]12CCC(=O)C=C1CC[C@@H]1[C@@H]2CC[C@]2(C)C(=O)CC[C@@H]12	0.0	17.6	2.5	16.1*!	-3.5	-5.3
CCOC(=O)C1=C(N)Oc2cc(C)oc(=O)c2C12C(=O)N1c3c(cccc32)C(C)=CC1(C)C (stereo not drawn)	0.8	6.9	-6.4	5.8	1.6	-3.7
CCOCCCn1c(N)c(C(=O)Nc2sc3c(c2C(=O)OC)CCCC3)c2nc3ccccc3nc21	-1.3	52.2*	-35.0	4.0	-9.7	-58.4
CC(C)CC(C)N (stereo not drawn)	-0.4	-2.5	-1.3	44.9*	0.3	13.2
COc1cccc(N2C(=O)/C(=C/c3ccc(C)o3)C(=O)NC2=S)c1	1.5	1.9	-8.5	-4.5	-12.6	-58.8
CCN(CC)c1ccc(/C=C2\C(=O)NC(=S)N(c3ccc(OC)cc3OC)C2=O)o1	-32.2	76.1*	-100.7	-3.4	-20.7	i
CCOC(=O)C1=C(N)Oc2cc(C)oc(=O)c2C12C(=O)N1c3c(cccc32)C(C)CC1(C)C (stereo not drawn)	-2.0	8.8	-0.7	33.4*	1.5	0.1
CC(C)C[C@H]1C(=O)N2CCCC2[C@]2(O)O[C@](NC(=O)[C@@H]3C=C4c5cccc6[nH]cc(c56)CC4N(C)C3)(C(C)C)C(=O)N12 (stereo partly drawn)	24.4	30.9*	-55.7	21.2*!	15.7*	62.5
Cc1nn(CC(C)C)c(Cl)c1C(=O)NC1CCCCC1	0.5	0.0	-5.0	.	1.9	-9.8
Cc1[nH]nc2ccc(-c3cncc(OC[C@@H](N)Cc4c[nH]c5ccccc45)c3)cc12	0.8	1.1	-2.3	.	-5.1	-5.7
CC(C)[C@@]1(NC(=O)[C@@H]2C[C@@H]3c4cccc5[nH]cc(c45)C[C@H]3N(C)C2)O[C@@]2(O)[C@@H]3CCCN3C(=O)[C@H](Cc3ccccc3)N2C1=O	0.1	8.2	5.5	15.6*	-0.5	-15.1
CN1C(=O)C(=Cc2ccc(N3CCCCC3)o2)C(=O)N(C)C1=S	-1.2	13.5	-7.4	-2.7	-5.5	-213.5
O=C(c1ccc2c(=O)n(Cc3ccc4c(c3)OCO4)c(=S)[nH]c2c1)N1CCC2(CC1)OCCO2	-0.2	0.2	-4.0	57.4*	-2.6	5.3
CCN(CC)c1ccc(C=C2C(=O)N(C)C(=S)N(C)C2=O)o1	-1.7	22.4	-22.5	-8.8	-5.6	-161.9
C1CCC(NC2CCCCC2)CC1	0.0	4.2	-10.7	141.5*	-4.0	-1.6

Screening data: PubChem BioAssay, several laboratories
